The values that follow come from PubChem BioAssay AID620 (Sanford-Burnham Center for Chemical Genomics, 2007).

Out of some 87,000 compounds screened, about 360 (0.41%) were called active. Rule as the data show it: active = cytotoxicity above about 50%; inactive = the rest. The full list was thinned out, with actives kept by preference.

A short description of this test: cytotoxicity in HT1080 fibrosarcoma cells, cell-based, fluorescence readout (AID 620).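 Also: cells exposed to compound overnight then 4 h with Alamar Blue; 0% = vehicle DMSO and 100% = killing control.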 To be noted: HT1080 viability, at 10 µM, hits give high values.
Turning to `CC(NS(=O)(=O)c1ccc(OCC(=O)N2CCOCC2)cc1)c1ccccc1` (stereo not given), the cytotoxicity was 0.3% (inactive). The result for `CCOc1ccccc1NC(=O)C(CC(C)C)NC(=O)C1CCC(C)CC1` (stereo not given) reads 4.7% (inactive); that for `Cc1cc(C(=O)OCC(=O)NCc2ccco2)c(C)n1-c1ccc(F)cc1`, 63.7% (active); that for `O=C(Nc1cc(C(F)(F)F)ccc1N1CCOCC1)c1ccc[n+]([O-])c1`, 8.9% (inactive).

As to `CC(C)=CCC/C(C)=C/CC(C)(C)CNCCN1CCNCC1`, the cytotoxicity was 56.1% (active).

`O=C(N1CCOCC1)C12CC3CC(C1)CC(C(=O)N1CCOCC1)(C3)C2`: the cytotoxicity is -17.8% (inactive).

On to `CC1(C)CC(=O)C2=C(C1)OC1=C(C(=O)CC(C)(C)C1)C2c1ccc(O)cc1O`, for which the cytotoxicity is 63.3% (active). With `Cc1ccccc1S(=O)(=O)Cc1ccc(C(=O)N2CC(C)CC(C)C2)o1` (stereo not given) the figure was -14.1% (inactive); with `c1cc2c(cc1C1CCCCC1)c1c3n2CCCNC3CCC1` (stereo not given), 69.7% (active). For the compound `CCC1=Nc2cc(C(=O)NCCCOC(C)C)ccc2Sc2ccccc21`, the cytotoxicity was 39.6% (inactive). With `COc1ccccc1NC(=O)c1ccc(NS(C)(=O)=O)cc1` the figure was -6.8% (inactive); with `N#CCCCSc1nnc(-c2ccccn2)o1`, 0.3% (inactive). The result for `COC(=O)C1=C(C)NC2=C(C(=O)CC(c3cccs3)C2)C1c1ccsc1` (stereo not given) reads 16.3% (inactive); that for `CC(C)(C)NC(=O)Cn1nnnc1-c1nonc1N`, 0.2% (inactive). Consider `CN(C)c1nc(NS(=O)(=O)c2ccc(Cl)cc2)nc(N(C)C)n1`, for which the cytotoxicity is 35.3% (inactive). The result for `O=C(NCc1ccccn1)[C@@H]1C[C@H]1[C@@H](NP(=O)(c1ccccc1)c1ccccc1)c1ccccc1` reads -17.9% (inactive); that for `CC1CCC(C(C)C)C(OCC(O)CN2CCOCC2)C1` (stereo not given), 2.7% (inactive). Turning to `CC(C)(C)c1ccc(Oc2cccc(C3CC(=O)C(C4NCCc5ccccc54)C(=O)C3n3cncn3)c2)cc1` (stereo not given), the cytotoxicity is -1.9% (inactive). As to `COCCNC(=O)C1(C)C=CCN1C(C)=O` (stereo not given), the cytotoxicity is -17.3% (inactive).

`CCCOC(=O)c1[nH]c2c(c1C)C(=O)CC(c1ccc(OC)c(OC)c1)C2` (stereo not given): the cytotoxicity was 7.2% (inactive). As for `CC(C)(C)C1(c2ccccc2)NC(=O)N(CC(=O)N2CCOCC2)C1=O` (stereo not given), the cytotoxicity is 2.6% (inactive).

As for `c1ccc(OCCOCCN2CCOCC2)cc1`, the cytotoxicity is -2.8% (inactive). Regarding `Cc1ccccc1Cc1c(C)nc2nc(SCC(=O)NCc3ccco3)nn2c1C`, the cytotoxicity is -13.4% (inactive). The result for `Cc1cc(C(=O)NCCCN2CCOCC2)n(-c2ccccc2)n1` reads -1.5% (inactive); that for `COc1ccc(C)cc1NC(=O)CNC(=O)Cn1ccc2ccccc2c1=O`, 7.1% (inactive). As to `O=C(CCNS(=O)(=O)c1ccccc1F)NCc1ccc2c(c1)OCO2`, the cytotoxicity is -0.4% (inactive). The result for `Cc1ccc(S(=O)(=O)Nc2ccnc3ccccc23)cc1` reads 5.4% (inactive).

As to `Oc1ccc(Nc2nc(-c3ccc(O)cc3)cs2)cc1`, the cytotoxicity is 2.8% (inactive). With `Cc1c(C(=O)OCC(C)C)[nH]c2c1C(=O)CC(c1ccco1)C2` (stereo not given) the figure was 63.9% (active).

Regarding `COc1ccc(CC(=O)NCc2nnc(SCC(=O)N3CCN(c4ccccc4)CC3)n2C)cc1`, the cytotoxicity is -7% (inactive).
